D3 ag: D3 dopamine receptor (human) agonism; 410,000 tested, 0.58% active; max activation, %; D3R DiscoveRx beta-arrestin cells, luminescence, 90 min; P35462; in the data active = max activation above about 30%
Target sequence (P35462 whole entry, looked up): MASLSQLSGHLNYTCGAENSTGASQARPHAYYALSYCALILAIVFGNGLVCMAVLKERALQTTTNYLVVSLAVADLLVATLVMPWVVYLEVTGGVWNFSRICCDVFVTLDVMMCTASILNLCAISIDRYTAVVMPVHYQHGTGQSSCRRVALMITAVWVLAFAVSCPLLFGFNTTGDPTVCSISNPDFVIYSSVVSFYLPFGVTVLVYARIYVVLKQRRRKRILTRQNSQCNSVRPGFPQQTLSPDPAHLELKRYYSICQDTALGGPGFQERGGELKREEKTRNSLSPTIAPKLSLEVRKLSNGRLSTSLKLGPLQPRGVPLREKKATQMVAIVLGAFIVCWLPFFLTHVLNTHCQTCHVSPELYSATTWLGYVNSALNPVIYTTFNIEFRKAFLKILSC
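Agonist mode: compounds and dopamine controls were applied to plated cells for 90 min at 37 degrees C after an overnight attachment at 1500 cells/well. Luminescent read-out followed 30 - 60 minutes at room temperature with DiscoveRx detection reagent.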
D1 ag: activates the human D1 dopamine receptor. activation, % at 2 µM. 360,000 tested, 1% active. P21728. HEK293 T-REx D1 cells, calcium flux, agonist mode; in the data active = activation above about 30%
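Agonism was scored from calcium flux recorded over 180 s (1 read/s) after pintool compound addition, following a 10-cycle baseline. Cells were inducible force-coupled HEK293 TREx D1, plated overnight at 30 C and loaded with no-wash calcium dye.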
DRD3 antagonist: antagonists of human D3 dopamine receptor. P35462. D3R cells, DiscoveRx beta-arrestin luminescence, antagonist mode; hits give low values. max response, negative = inhibition, %. 360,000 tested, 2.5% active. AID 652054; in the data active = max response below about -50%; inconclusive = no clear call, values can overlap the other calls
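Cells expressing the human receptor were seeded at 1500 cells/well, incubated overnight at 37 degrees C in 5% CO2, then exposed to library compounds with dopamine controls for 90 minutes at 37 degrees C before luminescent detection.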
D1 PAM: enhances dopamine response at the human D1 receptor. 360,000 tested, 0.036% active. potentiation, % at 10 µM. HEK293 TREx D1 cells, calcium flux, dopamine EC20 potentiation. AID 504651; in the data active = potentiation above about 30%
D1 antagonist: antagonists of human D1 dopamine receptor. P21728. HEK293 TREx D1 cells, calcium flux, dopamine EC80; hits give low values. activity change, negative = inhibition, % at 10 µM. 360,000 tested, 3.2% active; in the data active = activity change below about -30%
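Cells carrying a force-coupled, tetracycline-inducible human D1 receptor report calcium flux. Each well gets a 10 s baseline, compound with 180 s monitoring, then an EC80 dopamine stimulus with a second 180 s kinetic read.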
Numbers stand for hits; . = inactive; ? = inconclusive; / = no result shown. In the library only some 6% were active in any assay of this set; here they are far more common.

SMILES | D3 ag | D1 ag | DRD3 antagonist | D1 PAM | D1 antagonist
CSCC(C)N1CCC(n2nccc2NC(=O)CCCc2ccccc2)CC1 (centres undefined) | . | . | . | . | .
COc1ccc(C)cc1NC(=O)CSc1nnc(-c2ccco2)n1N | . | . | . | . | .
Cc1ccc(N2C(=O)CSC2c2cccnc2)c(Cl)c1 (centres undefined) | . | . | . | . | -37
CCOC(=O)N1CCN(C(=O)c2cccc(NC(=O)c3ccco3)c2)CC1 | . | . | . | . | -63.1
CC(C)(C=O)Cc1cc(C(C)(C)C)c(O)c(C(C)(C)C)c1 | . | . | . | . | .
Clc1ccc(Cn2c(-c3cccnc3Cl)nc3ccccc32)cc1 | . | . | . | . | -45
CCOC(=O)[C@]12CCCC=C1N(Cc1ccc3c(c1)OCO3)C(=O)[C@H](CC(=O)NCCCCc1ccccc1)C2 | . | / | -51 | / | /
CC(C)(C)c1cc(CN2CCOCC2)c(C(=O)O)o1 | . | . | -81 | . | .
CC(C)c1ccc(NC(=O)CN2C(=O)COc3ccc(S(=O)(=O)N4CCCCCC4)cc32)cc1 | . | . | / | . | .
O=C(NCCc1ccc(Cl)cc1)C(=O)NCC(c1ccc2c(c1)OCO2)N1CCOCC1 (centres undefined) | . | . | / | . | .
CCC1CCCCN1CCCNC(=O)c1cn(CC(C)C)c(=O)c2cc(OC)c(OC)cc12 (centres undefined) | . | . | -68 | . | /
COc1ccccc1NC(=O)CSc1n[nH]c(-c2cccnc2)n1 | . | . | . | . | .
CC(C)C/C=C1\CCc2c([nH]c3ccccc23)C1=O | . | . | ? | . | .
CC(C)N(C(=O)CSc1ncnc2sc(-c3ccccc3)cc12)C(C)C | . | . | . | . | /
CCOC(=O)C1=C(CN2CCC(C)CC2)NC(=O)NC1c1ccc(Cl)cc1 (centres undefined) | . | . | -86 | . | .
Cc1cc(C)nc(SCC(=O)N2CCOCC2)n1 | . | . | -54 | . | .
CCCOc1ccc(-c2nn(-c3ccccc3)cc2/C=C2\SC(N)=NC2=O)cc1C | . | . | . | . | -74.2
COc1cc(C(=O)Oc2ccccc2)ccc1OCc1c(C)noc1C | . | . | . | . | -37
CCOC(=O)c1c(C)[nH]c(CCC(=O)NC(C)c2ccccc2)c1C (centres undefined) | . | . | / | . | .
CCCCNC(=O)C1CCN(C(=O)N2CC(C)Oc3ccc(Cl)cc32)CC1 (centres undefined) | . | . | / | . | .
Cn1nnnc1SCC(=O)Nc1nc(-c2ccccc2)c(-c2ccccc2)o1 | . | . | -53 | . | .
COc1ccc2nc(NC(=O)c3cccc(-c4cc5ccccc5oc4=O)c3)sc2c1 | . | . | . | . | -33
CCOc1ccc(-c2nnc(SCC(=O)Oc3ccccc3)o2)cc1 | . | . | / | . | .
O=C(CC1NCCc2ccccc21)Nc1ccccc1 (centres undefined) | . | . | -74 | . | .
Nc1c(C(=O)Nc2ccc(Cl)c(C(=O)O)c2)sc2nc3c(cc12)CCCC3 | . | . | . | . | -61.5
SMILES | D3 ag | D1 ag | DRD3 antagonist | D1 PAM | D1 antagonist
COc1ccc(CCN=C(N)C(C)c2ccccc2)cc1OC (centres undefined) | . | . | . | . | .
O=C(CN1CCN(c2ncc(C(F)(F)F)cc2Cl)CC1)N1CCN(c2ncc(C(F)(F)F)cc2Cl)CC1 | . | . | -61 | . | .
CCCC(=O)Nc1nc2ccc3nc(C)sc3c2s1 | . | . | . | . | .
COc1ccc(NC(=O)CSc2nnc(NC(=O)C3CC3)s2)cc1OC | . | . | . | . | -35.8
CCOC(=O)/C(=C\C=C1/Sc2cc(OCC)c(OCC)cc2N1CC)C(C)=O | . | 329 | . | . | -43
COc1ccccc1CNC(=O)CC1N=C2c3ccccc3N=C(SCC(=O)Nc3ccc(F)cc3)N2C1=O (centres undefined) | . | . | / | . | .
O=C1/C(=C\c2cc([N+](=O)[O-])ccc2O)SC(=S)N1Cc1ccc(Cl)cc1 | . | 197 | . | . | .
O=C(Nc1cccnc1)c1cc(-c2cccc(Br)c2)nc2ccccc12 | . | . | . | . | .
Cc1ccc(-c2cc(C(=O)NCc3cccs3)no2)cc1 | . | . | . | . | .
CCOC(=O)C(=CNc1ccccc1C)C(=O)OCC | . | . | . | . | .
CCCNC(=O)CSc1nc2ccccc2nc1Cc1ccc(Cl)cc1 | . | . | / | . | .
O=C(NC1CCN(Cc2ccc(Cl)cc2)CC1)c1cn(-c2ccccc2)nc1-c1cccnc1 | . | . | -62 | / | -50
O=C(COC(=O)CNC(=O)c1ccc(Br)cc1)Nc1nnc(-c2ccccc2)o1 | . | . | . | . | -37.8
O=C(NCC1CCN(Cc2cccc(Cl)c2)CC1)Nc1ccccc1Cl | . | . | ? | . | .
COc1ccc(-n2ccnc(NCc3ccc(Cl)cc3)c2=O)cc1 | . | . | / | . | .
COC(=O)c1ccc(OC)c(Cn2c(=O)n(-c3cccc(Cl)c3)c(=O)c3c4c(sc32)CN(C(C)=O)CC4)c1 | . | . | / | . | -40
CCN(C[C@H]1N[C@@](C)(C(=O)OC)[C@H]2C(=O)N(Cc3ccccc3)C(=O)[C@@H]12)C(=O)C1CCCCC1 | . | / | . | / | /
CC(C)(C)c1ccc(S(=O)(=O)c2cn(CC(=O)Nc3ccccc3)c3ccccc3c2=O)cc1 | . | . | / | . | .
c1ccc(CCCCN2CCN=C2Nc2ccccc2)cc1 | . | . | . | . | .
COc1cccc(C(=O)Nc2ccc3[nH]ncc3c2)c1 | . | . | . | . | -34
COc1cccc(Cn2c(=O)n(-c3ccc(C)c(F)c3)c(=O)c3sc4ccccc4c32)c1 | . | . | / | . | .
COc1ccc(-c2nc(-c3ccccc3OC)no2)cc1OC | . | . | . | . | -36.1
CCCCC(=O)OCc1cc(=O)n2nc(C3CCCCC3)sc2n1 | . | . | / | . | .
COc1ccc(CC(CC(=O)O)C(=O)NCc2ccccc2)cc1 (centres undefined) | . | . | -69 | . | .
COc1ccc(NC(=O)CNC(=O)c2nn(-c3ccc(OC)c(Cl)c3)c(=O)c3ccccc23)c(OC)c1 | 30.4 | . | . | . | .
SMILES | D3 ag | D1 ag | DRD3 antagonist | D1 PAM | D1 antagonist
CC(NC(=O)c1cc(Br)ccc1Cl)c1ccccc1 (centres undefined) | . | . | . | . | -46
Cc1nn(CC(=O)NCCc2ccc(Cl)cc2Cl)c(C)c1[N+](=O)[O-] | . | 34 | . | . | .
CCCC(=O)N1c2nc(-c3ccco3)nn2C2(CCCCC2)[C@@H]2CCCC[C@@H]21 | . | . | / | . | .
O=C(NC(CO)(CO)CO)c1coc(=O)c(Br)c1 | . | . | . | . | .
CN(C)S(=O)(=O)N1CCC(N2CCN(Cc3ccc(F)cc3)C(=O)C2=O)CC1 | . | . | / | . | .
Cc1nn(C)cc1/C=C1\SC(=S)NC1=O | . | . | -69.9 | . | .
COc1ccc2oc(=O)cc(CN3CCN(c4ccccc4F)CC3)c2c1 | . | . | / | . | .
